# System: HepG2
# Assay: GSK_TCMDC: Percent inhibition of human HepG2 cell line. Test compounds present at 10uM.
# Assay type: functional
row,SMILES,Inhibition
1,Cc1ccc(NC(=O)N2CCCN(CCCCCNC(=O)/C=C/c3ccc(Cl)c(Cl)c3)CC2)cc1C,62%
2,CS(=O)(=O)c1ccc(CNCc2ccc(-c3ccc(-c4nc5cc(F)ccc5[nH]4)s3)cc2)cc1.O=C(O)C(F)(F)F,22%
3,Cc1cc(N[C@@H](CC(C)C)C(=O)NCCOc2ccccc2)nc(NCC2CCCCC2)n1.O=C(O)C(F)(F)F,24%
4,COc1ccccc1CCNC(=O)c1cnc(N2CCN(c3ccncc3)CC2)c(Cl)c1.O=C(O)C(F)(F)F,30%
5,CCC(C)NS(=O)(=O)c1ccc2nc(Nc3ccc(C)c(Cl)c3)n(C(C)C(C)C)c2c1 (stereo not given),22%
6,Cc1ccc(CN2CCCN(Cc3cccc(NC(=O)c4cc5ccccc5s4)c3)CC2)cc1.O=C(O)C(F)(F)F,32%
7,Cl.O=c1cc(NCCCNCc2ccc(C(F)(F)F)s2)[nH]c2ccccc12,0%
8,COc1ccc(C[C@H](N)C(=O)N[C@H]2[C@@H](O)[C@H](n3cnc4c(N(C)C)ncnc43)O[C@@H]2CO)cc1 [PUROMYCIN],99%
9,COc1ccc(Cl)cc1NC(=O)C(C)N1CCN(S(=O)(=O)c2ccccc2F)CC1 (stereo not given),5%
10,NCCCNc1ccnc2cc(Cl)ccc12,14%
11,CC(=O)Nc1cccc(C(=O)Nc2ccc(-c3cccc(-c4nc5cc(F)ccc5[nH]4)c3)cc2)c1,90%
12,Cl.Oc1ccc(Nc2nc(NCC3CCCO3)c3ccccc3n2)cc1 (stereo not given),7%
13,CCOc1cc(C(=O)Nc2ccc3nc(N(CC)CC)cc(C)c3c2)cc(OCC)c1OCC,16%
14,Clc1ccc(OCc2ccccc2)c(-c2nc(-c3nc4ccc(Cl)cc4[nH]3)cs2)c1,0%
15,Br.COc1cc(OCCCCCCON2C(=N)N=C(N)NC2(C)C)cc(OC)c1OC,41%
16,Cc1cc(N[C@@H](Cc2ccccc2)C(=O)NCc2cccc(F)c2)nc(NCCc2cccnc2)n1.O=C(O)C(F)(F)F,18%
17,C=CCn1c(Sc2ccc(C#N)c([N+](=O)[O-])c2)nnc1-c1cc(OC)cc(OC)c1,12%
18,COc1cc(F)c2nccc([C@@H](O)CN3CCC(NCc4ccc5c(n4)NC(=O)CS5)CC3)c2c1,23%
19,O=C(N[C@@H](CC1CCCCC1)C(=O)NCCc1ccc(Cl)c(Cl)c1)c1ccc(O)c(-c2ccc(Cl)c(Cl)c2)c1,0%
20,Cc1cccc(-c2nc3cc(NC(=O)c4ccc([N+](=O)[O-])o4)ccc3o2)c1,8%
21,CCN(c1ccc(F)cc1)S(=O)(=O)c1cc(Br)cc2c1N(C(=O)C1CC1)CC2,0%
22,O=C(O)C(F)(F)F.O=C1CCCN1CCCNCc1ccc(-c2ccc(-c3nc4cc(F)ccc4[nH]3)s2)cc1,19%
23,Cn1c(Nc2cc(C(C)(C)C)on2)nc2cc(Nc3ccnc(Nc4ccc(CS(C)(=O)=O)cc4)n3)ccc21,37%
24,CCCCCCNC(=O)C1Cc2c([nH]c3ccc(C)cc23)C2(CCN(Cc3ccccc3)CC2)N1 (stereo not given),25%
25,COc1cccc(NC(=O)Nc2ccc(C)c(-c3ccc(C(=O)Nc4ccncc4)cc3)c2)c1,45%
26,CCCN(C(=O)c1ccccc1C)c1nnc(-c2ccccc2C)s1,16%
27,CN(C)CC(O)C(c1ccccc1)c1cccc(Br)c1.Cl (stereo not given),22%
28,O=C(Nc1ccc(-c2cccc(-c3nc4cc(C(F)(F)F)ccc4[nH]3)c2)cc1)c1csnn1,42%
29,O=C(O)C(F)(F)F.Oc1ccc(CCNc2nc(NCCCOc3ccccc3-c3ccncc3)nc(N3CCNCC3)n2)cc1,8%
30,CC(CN(C)C)C(=O)Nc1ccc(-c2cccc(-c3nc4ccccc4[nH]3)c2)cc1 (stereo not given),68%

# Reference: ChEMBL document CHEMBL1157539, “Thousands of chemical starting points for antimalarial lead identification” (Nature, 2010)
